About 83,000 compounds went through this panel and 20% of them were active in at least one assay; those are over-represented in the sample as a whole.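 Treatment: one concentration, 48 hours, 96-well format. Scoring: percent growth, with anything below 10 considered active.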 Unmarked numbers belong to inactive results. Calls of active or inactive are those of the source.
Tests used:
Experiment in all cases: NCI-60 one-dose screen, 48 h (100 = growth as untreated, 0 = no growth, -100 = all killed)
[1] = test system: HCT-15 colon; conditions: 10 µM unless noted
[2] = test system: HT29 colon; conditions: 10 µM unless noted
[3] = test system: SNB-75 CNS; conditions: 10 µM unless noted
[4] = test system: SNB-19 CNS; conditions: 10 µM unless noted
[5] = test system: U251 CNS; conditions: 10 µM unless noted
[6] = test system: PC-3 prostate; conditions: 10 µM unless noted
[7] = test system: SK-MEL-5 melanoma; conditions: 10 µM unless noted
[8] = test system: UACC-62 melanoma; conditions: 10 µM unless noted
[9] = test system: LOX IMVI melanoma; conditions: 10 µM unless noted
[10] = test system: SK-MEL-28 melanoma; conditions: 10 µM unless noted
[11] = test system: SK-MEL-2 melanoma; conditions: 10 µM unless noted
[12] = test system: EKVX NSCLC; conditions: 10 µM unless noted
[13] = test system: SN12C renal; conditions: 10 µM unless noted
[14] = test system: UO-31 renal; conditions: 10 µM unless noted
[15] = test system: ACHN renal; conditions: 10 µM unless noted
[16] = test system: CAKI-1 renal; conditions: 10 µM
[17] = test system: CCRF-CEM leukemia; conditions: 10 µM unless noted
[18] = test system: MOLT-4 leukemia; conditions: 10 µM unless noted
[19] = test system: A498 renal; conditions: 10 µM unless noted

Compound	growth [1]	growth [2]	growth [3]	growth [4]	growth [5]	growth [6]	growth [7]	growth [8]	growth [9]	growth [10]	growth [11]	growth [12]	growth [13]	growth [14]	growth [15]	growth [16]	growth [17]	growth [18]	growth [19]
COc1ccc(CCNC=O)cc1OC	103%	114%	80.7%	92.4%	110%	100%	95.5%	103%	98.1%	106%	105%	105%	97.4%	82.3%	101%	100%	105%	100%	–
CSc1ccc(C(=O)C[n+]2cccc(C)c2)cc1	103%	99.8%	90.7%	97.8%	101%	96%	100%	95.1%	103%	105%	110%	100%	99.9%	97.4%	112%	102%	–	97%	86.7%
COc1ccc(C(=O)NC(=O)Nc2ccc3c(c2)NC(=O)/C3=C\c2[nH]c(C)c(C(=O)O)c2C)c(F)c1	47.8%	16.5%	30.4%	79.3%	32.1%	40.2%	28.2%	38.3%	52.4%	57.9%	55.3%	94.4%	57.9%	88.4%	55.2%	–	84.3%	86.2%	–
Cc1cc(NC(=O)c2cccc(C(F)(F)F)c2)ccc1-n1ccc2c(NC(=O)c3ccccc3)nccc21	92.3%	94.5%	91.2%	98.4%	95.7%	74.6%	101%	96.9%	101%	104%	101%	94.1%	94%	78.5%	106%	93.1%	–	87.8%	112%
O=C(NCCNc1nccc(-c2c(-c3cccc(O)c3)nc3sccn23)n1)c1ccccc1	88.4%	65.4%	54.4%	91.1%	61.9%	68.5%	40.2%	0.903% (active)	23.2%	37.8%	45.5%	94.2%	66.4%	87.7%	60.5%	87.9%	–	67.1%	48%
Cc1ccc(=O)n(-c2ccc(Br)cc2F)c1	105%	107%	74.9%	105%	98.1%	91.4%	97.3%	101%	94.5%	108%	116%	99.5%	107%	90.7%	94.6%	–	99.9%	108%	84%
O=[N+]([O-])c1ccccc1NC1c2ccccc2Oc2ccccc21	37%	11%	69.5%	68.7%	40.9%	56.1%	46%	48.7%	65.1%	69.3%	57%	78.2%	92.9%	60.8%	–	45.6%	42.9%	13.8%	10.7%
C=CCn1c(SCC(=O)Nc2ccc(C(=O)/C=C/c3cc(OC)c(OC)c(OC)c3)cc2)nnc1-c1ccc(OC)cc1	-1.54% (active)	-27.9% (active)	6.75% (active)	14.3%	-65.2% (active)	25.1%	1.15% (active)	-6.54% (active)	-43.5% (active)	10.1%	15.1%	14.1%	13.8%	-79.6% (active)	-56.1% (active)	16.5%	6.53% (active)	–	–
O=C1c2ccccc2OC=C(c2ccccc2)N1CCCCN1CCCCC1	86.2%	13.6%	76.1%	50.7%	30.3%	23.3%	84.5%	69.1%	54.5%	87.3%	69%	39.5%	20.4%	85.8%	–	101%	43.9%	60.6%	87.1%
CCCCCCCC(=O)SCC/C=C/[C@@H]1CC(=O)NCc2nc(cs2)C2=N[C@@](C)(CS2)C(=O)N[C@@H](C(C)C)C(=O)N1	61%	-22.4% (active)	35.8%	20.8%	-33.5% (active)	19.6%	-21.3% (active)	-25% (active)	-91.8% (active)	25.3%	-34.7% (active)	32.8%	35.5%	18.9%	7.25% (active)	–	21.3%	9.36% (active)	-50.3% (active)
O=c1nc(N2CCOCC2)oc2c(-c3cccc4ccccc34)cccc12	93.3%	89.6%	46.9%	91.8%	85.8%	59.7%	79.2%	54.4%	80.1%	94.4%	100%	81.1%	82.3%	53.4%	81.6%	–	91.5%	93.1%	–
O=C(Nc1ccc(-n2ccc3c(NC(=O)c4ccccc4)ncnc32)cc1)Nc1cccc(Cl)c1Cl	9.38% (active)	-40.2% (active)	3.19% (active)	-3.36% (active)	-80% (active)	-57.5% (active)	14.9%	33.4%	-23.9% (active)	-24.2% (active)	-39.1% (active)	-5.65% (active)	-31.9% (active)	-80.4% (active)	–	-26% (active)	–	25.5%	12%
COc1ccc(-c2nn(-c3ccc(NC(=O)c4cc(C(F)(F)F)cc(C(F)(F)F)c4)cc3)cc2-c2ccncc2)cc1Cl	46%	53.7%	72.5%	85.7%	52.7%	45.1%	69.1%	55.6%	46.4%	79.9%	89.9%	70.3%	77.2%	44.6%	–	41.2%	59%	62.2%	45.8%
CCCCOc1nc2ccc(Cl)cc2cc1/C=C/C(=O)/C=C/c1ccc(OC)cc1	91.5%	71.6%	97.9%	105%	80.5%	88.9%	93.9%	78.9%	71.5%	107%	90.5%	110%	92.7%	84.4%	105%	99.1%	87.2%	78%	–
COc1cc2ncn3c(=O)c4c5c(sc4nc3c2cc1OC)CCCCC5	107%	112%	73.2%	102%	102%	90.9%	94.9%	93.7%	88.2%	107%	113%	87.9%	105%	92.5%	94%	–	103%	106%	90.9%
CCCC(=O)Oc1ccc(/C(=C(\C)c2ccc(OC)cc2)c2ccc(OCCN3CCCCC3)cc2)cc1	64.1%	1.78% (active)	73%	91%	63.8%	64.7%	68.8%	63.6%	68.5%	63.9%	80.9%	89.1%	84.8%	65.2%	91.8%	–	83.3%	72.5%	80.7%
O=C(Nc1cccc(-n2ccc3c(NC(=O)c4ccccc4)nccc32)c1)c1cc(N2CCOCC2)cc(C(F)(F)F)c1	3.17% (active)	-22.6% (active)	39.2%	26.3%	4.89% (active)	27.9%	-74.7% (active)	17.5%	9.47% (active)	38%	-4.8% (active)	36.8%	18.8%	9.78% (active)	6% (active)	23.5%	13.5%	0.605% (active)	–
